Bioassay records (PubChem BioAssay)
Most compounds without a hit are left out; they make up all but 3% or so of the library.
Sm TGR block: qHTS Assay for the Inhibitors of Schistosoma Mansoni Peroxiredoxins. purified TGR, DTNB reduction, TNB absorbance 405 nm. actives 3% (n = 360,000). Schistosoma mansoni thioredoxin glutathione reductase (TGR), Q962Y6. Potency, µM (series often up to 114 µM), for inactives: top-dose activity change, negative = inhibition, hits mostly inhibitors; active = well fitted inhibition curve with a large enough effect; inconclusive = small, poorly fitted or top-dose-only effect; inactive = no such curve, though single readings can be large or run the other way; also: % is scaled to controls: 0 for no effect and ±100 for the full control effect; nearly all actives have a fitted effect of over 60% in size
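TGR 20 nM + NADPH 100 uM (dispensed conc.), cpd preinc 15 min RT; start with NADPH (500 uM addition) then DTNB (15 mM addition). Kinetic TNB absorbance, 405 nm filter. Four-parameter Hill fit across titration.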
SARS PLP yeast: qHTS of Yeast-based Assay for SARS-CoV PLP | S. cerevisiae expressing SARS-CoV PLpro, growth rescue | Potency, µM (top dose mostly 32.9 µM), without a hit: top-dose activity, positive = growth rescue, usual class: activators | actives 0.19% (n = 330,000); calls by dose curve; also: 0% is about no effect; nearly all actives have a fitted effect of over 55% in size
* = called active by the depositor; ? = inconclusive; / = not tested or not shown. Potency is read from the fitted curve at half-maximal effect.

SMILES	Sm TGR block	SARS PLP yeast
CC(=O)c1sc(N/N=C2\CC3CC2C(C)C3(C)C)nc1C (stereo not drawn)	1.58µM*	2.3%
COc1ccc(C)cc1NC(=O)Cn1c(=O)ccc2cc(S(=O)(=O)N3CCC(C)CC3)ccc21	-4.0%	/
Cc1ccc(N(C)C(=O)CN2C(=O)CCc3cc(S(=O)(=O)N4CCOCC4)ccc32)cc1	-10.1%	/
Cn1c(SCC(=O)Nc2cc(Cl)cc(Cl)c2)nnc1-c1ccc2nonc2c1	17.8µM*	0.4%
Cc1ccc(-c2noc(C3CCCN(C(=O)c4ccccc4)C3)n2)o1 (stereo not drawn)	56.2µM*	0.5%
O=C(NCCn1cccc1)c1cccc2ccccc12	28.2µM*	-1.1%
O=S(=O)(c1ccc(Br)cc1)c1nnn2c1nc(NCc1ccc3c(c1)OCO3)c1sccc12	1.0%	/
CCn1c(O)c(/C=N/N=C2CCCCC2)c2cc(C3=NNC(=O)CC3)ccc21	39.8µM*	0.1%
CCCn1c(C)cc(C(=O)COc2ccc(C)nc2[N+](=O)[O-])c1C	-14.6%	1.4%
COc1ccc2c(CNCc3cccs3)c(C(=O)O)n(Cc3ccccc3F)c2c1	-7.9%	/
CCc1cccc(C)c1NC(=O)C1=C(C)C(=O)OC12CCC(C)CC2 (stereo not drawn)	1.0%	/
CSc1cccc(NC(=O)CN(C)S(=O)(=O)c2ccc3c(c2)CCCN3C(C)=O)c1	1.8%	/
CCN1CCN(C(=O)C2c3cc(OC)c(OC)cc3C(=O)N(C)C2c2ccc(SC)cc2)CC1 (stereo not drawn)	-0.3%	-1.3%
CCn1c2c(c(=O)n3ncc(C(=O)Nc4cccc(Cl)c4C)c13)CN(Cc1ccc(OC)cc1)CC2	-16.3%	/
CCN1CCN(C2CC(=O)NC2=O)CC1 (stereo not drawn)	-3.2%	2.6%
O=C(/C=C/c1ccccc1)Nc1sc2c(c1C(=O)O)CCC2	?	-1.6%
COc1ccc(-c2cc(-c3ccc(C)cc3)nc3c2COc2ccccc2-3)cc1	-1.3%	/
Cc1ccccc1Cn1nnc2c(=O)[nH]c(C3CCCN(C(=O)c4ccc(F)cc4)C3)nc21 (stereo not drawn)	-2.2%	/
CCOc1ccccc1NC(=O)COC(=O)c1cccc(-c2ccc(OC(C)=O)cc2)c1	1.6%	10.3%
CCOC(=O)N1CCN(C(=O)CCS(=O)(=O)c2ccc3c(c2)CC(C)N3C(=O)CC)CC1 (stereo not drawn)	22.4µM*	0.8%
O=C(CSc1nnc(COc2ccccc2)o1)Nc1cc(C(F)(F)F)ccc1Cl	-0.3%	/
COc1ccccc1C(CNC(=O)c1oc2ccccc2c1C)N1CCCC1 (stereo not drawn)	31.6µM*	2.0%
CCOC(=O)C1CCCN(C2CC(=O)N(c3ccc(C(C)C)cc3)C2=O)C1 (stereo not drawn)	?	-5.8%
O=C1CCCc2cc(S(=O)(=O)NCC3CCC(C(=O)NCc4ccccc4Cl)CC3)ccc2N1 (stereo not drawn)	2.2%	/
Cc1ccc(CN2CCNC(=O)C2CC(=O)NC2CCCCCC2)o1 (stereo not drawn)	?	-0.3%
SMILES	Sm TGR block	SARS PLP yeast
CCCc1cc(N2CCN(C(=O)c3ccco3)CC2)n2c(nc3ccccc32)c1C#N	39.8µM*	-3.5%
COc1cc(C2/C(=C(\O)c3ccc4c(c3)CC(C)O4)C(=O)C(=O)N2CCCn2ccnc2)ccc1O (stereo not drawn)	-32.7%	-4.5%
Cn1cnc([N+](=O)[O-])c1Oc1cccc2ccccc12	25.1µM*	?
Cc1ccc(S(=O)(=O)c2cnc(SCC(=O)Nc3ccccc3C(F)(F)F)[nH]c2=O)cc1C	4.5%	/
CC(C)(C)c1ccc(S(=O)(=O)/N=C2\C=C(NS(=O)(=O)c3ccccc3)C(=O)c3ccccc32)cc1	-27.0%	-9.2%
Cc1ccc(-c2nn(-c3ccccc3)cc2C2SCC(=O)N2Cc2ccccc2)o1 (stereo not drawn)	11.2µM*	-14.7%
CCOC(=O)c1cc(-c2ccccc2)n(CCC(=O)O)c1C	3.1%	-6.9%
O=c1cc(CN2CCN(Cc3ccccc3)CC2)c2ccc(O)cc2o1	-22.6%	2.7%
Cc1cccc(NC(=O)c2c(C)cc(C)nc2SCC(=O)c2ccccc2)c1	0.0%	/
Cc1cc(S(=O)(=O)N2CCCC(N(C)CCc3ccccn3)C2)c(C)cc1Cl (stereo not drawn)	44.7µM*	2.8%
Cc1ccc(NC(=O)CN2C(=O)S/C(=C/c3ccc(-c4cc(C(=O)O)ccc4C)o3)C2=O)cc1C	-25.9%	5.0%
Cc1ccc2nc3c(c(Nc4ccc(C)c(C)c4)c2c1)CCC3	0.5%	/
CCOC(=O)C1CCN(S(=O)(=O)c2cc(-c3onc(C)c3C)ccc2C)CC1	5.9%	/
CCOc1ccc(-c2cc(C(=O)N3CCN(c4cccc(C(F)(F)F)c4)CC3)c3ccccc3n2)cc1	6.9%	/
C=C(C)C1CC=C(C)/C(=N/NC(=S)Nc2ccccc2)C1 (stereo not drawn)	-9.7%	10µM*
CC(C)C(NC(=O)OCc1ccccc1)C(=O)OCC(=O)NCc1ccco1 (stereo not drawn)	28.2µM*	8.2%
O=C1NC(=S)N/C1=C/c1cccc([N+](=O)[O-])c1	-0.7%	-1.5%
Cc1ccccc1CN1CCC(CNc2ncnc3onc(-c4ccc(Cl)cc4)c23)CC1	2.4%	/
O=c1oc2cc([N+](=O)[O-])ccc2nc1/C=C(\O)c1cccc(Br)c1	-28.4%	0.5%
COc1ccc(N2C(=O)CC(Sc3nnc(-c4ccccc4)o3)C2=O)cc1 (stereo not drawn)	3.55µM*	-24.6%
O=C(NCc1ccco1)/C(=C/c1ccco1)NC(=O)c1ccc(Br)o1	39.8µM*	24.8%
Cc1ccccc1OCCCCn1nnc2sc3c(c2c1=O)CCC(C)C3 (stereo not drawn)	-4.5%	/
COc1ccccc1NC(CC(=O)c1ccccc1)C(=O)OCC(=O)c1ccc(F)cc1 (stereo not drawn)	20µM*	-40.5%
Cc1ccc(S(=O)(=O)Cc2ccc(C(=O)N3CCc4ccccc4C3)o2)cc1	39.8µM*	-4.6%
Cc1ccc(C)c(Cn2c(=O)n(Cc3ccccc3)c(=O)c3sc4ccccc4c32)c1	8.8%	/
SMILES	Sm TGR block	SARS PLP yeast
Cc1cccc(N(CC(=O)NCc2ccccc2)C(=O)Cn2nnc(-c3ccc(C)o3)n2)c1	-13.8%	2.0%
Cc1c(-c2ccc(Cl)cc2)[n+](=O)c(-c2ccccc2)cn1[O-]	50.1µM*	0.7%
FC(F)(F)c1cc(-c2ccccc2)nc(N2CCCCCC2)n1	-25.2%	3.0%
O=C1COc2ccc(N3C(=O)C=CC3=O)cc2N1	0.398µM*	-2.9%
COC(=O)c1c(-c2cccs2)csc1NC(=O)COc1ccc(C(C)(C)C)cc1	-4.6%	/
O=c1oc(-c2ccco2)nc2ccccc12	-35.5%	-0.8%
O=C(Nc1cccc2cccnc12)c1cccc([N+](=O)[O-])c1	2.8%	-0.4%
CCc1ccc(NC(=O)CSc2ccc3nc(-c4ccc(OC)cc4)cn3n2)cc1	9.4%	/
Fc1cc(Br)ccc1NC(=S)Nc1ccccc1	28.2µM*	-13.0%
Cc1ccc(C2CCN(C(=O)Nc3ccc(Cl)c(Cl)c3)C2)cc1 (stereo not drawn)	2.4%	/
CCN(CC)c1ccc(/C=N/NC(=O)c2cccc(S(=O)(=O)Nc3ccccc3OC)c2)cc1	-6.2%	-1.2%
CCc1nnc(NC(=O)c2nc(S(=O)(=O)Cc3ccc(C)cc3)ncc2Cl)s1	31.6µM*	6.0%
COC(=O)c1cccc(Cn2c(Cl)c(/C=N/Nc3ccccc3C)sc2=O)c1	7.94µM*	-16.2%
Cc1cccc(Nc2nc(N)nc(CCl)n2)c1C	-5.5%	3.6%
Cc1ccc(/C=C2\C(=O)Nc3ccccc32)o1	25.1µM*	-114.0%
